The source of these data is PubChem BioAssay (NCI).

The structures appear in SMILES notation. About 83,000 compounds went through this panel and 20% of them were active in at least one assay; those are over-represented in the sample as a whole.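 For each line, cells grew in 96-well plates with the test compound present at a single concentration for 48 hours.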 Unmarked numbers belong to inactive results. Calls of active or inactive are those of the source. The calls were made as follows: active = growth percent below 10; inactive = the rest.

This assay relates to KM12 colon. Nature of the assay: NCI-60 one-dose screen, 48 h (100 = growth as untreated, 0 = no growth, -100 = all killed). As to conditions: 10 µM unless noted.
Turning to `COc1c(F)ccc(C(=O)Nc2ccc3nc(NC(=O)C4CCCN(S(=O)(=O)C5CC5)C4)sc3c2)c1F` (configuration not stated), the growth was 44%. `CCOC(=O)C1=C(N)N(c2ccccc2)C2=C(C(=O)CC(C)(C)C2)C1c1ccc(N2CCOCC2)cc1` (configuration not stated): the growth was 105%. The result for `OCC1(CCCc2ccccc2)CCCN(c2nccc3ccccc23)C1` (configuration not stated) reads 29.1%. To `COc1ccc(/C=N/NC(=O)Cn2nc(Cc3ccc(OC)cc3)c3onc(C)c3c2=O)cc1` belongs 53%; to `O=[N+]([O-])c1ccc(/C=C/c2nc3ccccc3n3c(=S)[nH]nc23)cc1`, 79.3%; to `COC(=O)/C=C/c1cccc2c1C(=O)NC(C)(c1cc3ccccc3oc1=O)N2` (configuration not stated), 68.8%. To `CCN(CC)c1ccc(/C=N/Nc2nc(-c3ccc(Br)cc3)cs2)c(O)c1` belongs 86.3%; to `O=C(c1ccccc1)C(c1c[nH]c2ccccc12)c1c[nH]c2ccccc12`, 51.3%. As for `CC1(C)CC[C@]2(C(=O)Nc3ccc(Br)cc3)CC[C@]3(C)C(=CCC4[C@@]5(C)C[C@@H](O)[C@H](O)[C@@](C)(CO)C5CC[C@]43C)C2C1` (some centres not stated), the growth was -52.9% (active). The result for `CC(/C=C1\SC(=S)N(CCCC(=O)NC(CC(C)C)C(=O)O)C1=O)=C\c1ccccc1` (configuration not stated) reads 57.9%; that for `Cn1cc(-c2cc(N)n3nc(-c4cn(C)c5ccccc45)cc3n2)c2cc(Br)ccc21`, -60.4% (active); that for `Cc1ccc(NCC(=O)Cn2cc(COc3ccc(C=Nc4cnc5ccccc5c4)cc3)nn2)cc1`, 105%.

Regarding `Cc1ccc([C@H]2C(C(=O)c3ccc(Cl)cc3)C3(N[C@@H]2c2ccccc2)C(=O)Nc2ccc(Cl)cc23)cc1` (some centres not stated), the growth is 34.8%.

Turning to `Cc1cc2nc3c4ccccc4n(CCNCCN(C)C)c3nc2cc1C`, the growth is 27.4%.

Take `Cc1ccccc1[C@H]1C(C(=O)c2ccc(Cl)cc2)C2(N[C@@H]1c1ccccc1)C(=O)Nc1ccc(Br)cc12` (some centres not stated): the growth is 3.4% (active). For the compound `CC(C)c1sc(NC(=O)c2cc(NC(=O)c3cc(NC(=O)c4cscn4)cn3C)cn2C)nc1C(=O)NCCCN(C)C`, the growth is 59.2%.

Take `CC(=O)OC[C@@]1(C)C2CC[C@]3(C)C(CC=C4C5CC(C)(C)CC[C@]5(C(=O)Nc5ccc(C)cc5)CC[C@]43C)[C@@]2(C)C[C@@H](OC(C)=O)[C@@H]1OC(C)=O` (some centres not stated): the growth is 51.9%. The result for `O=C1CC(Sc2n[nH]c(-c3ccncc3)n2)C(=O)N1c1ccc(Br)cc1` (configuration not stated) reads 109%. The result for `COc1cc2c3c(n(CCCN4CCC[C@@H]4CO)c(=O)c2cc1OC)-c1cc2c(cc1C3=O)OCO2` reads -98.2% (active).

For `C=C1CCC2C3(C)COC(c4ccc(F)cc4)OC3CCC2(C)C1C/C=C1/C(=O)OCC1O` (configuration not stated), the growth is -44.7% (active).

For the compound `Cc1sc(C(NC(=O)OCCn2c([N+](=O)[O-])cnc2C)C(F)(F)Cl)nc1-c1ccc(OC(F)(F)F)cc1` (configuration not stated), the growth was -61.9% (active). The result for `CC1[C@H]2[C@H](C[C@H]3[C@@H]4CC=C5c6sc(Nc7ccccc7F)nc6CC[C@]5(C)[C@H]4CC[C@@]32C)O[C@]12CC[C@@H](C)CO2` (some centres not stated) reads -90.7% (active). To `O=C(c1ccccc1)c1ccc2nc(-c3cccc(Cl)c3)[nH]c2c1` belongs 108%; to `OCNc1ccc(-n2cnc3cc(-c4ccc(O)cc4)ccc32)cc1C(F)(F)F`, 4.46% (active); to `CCOC(=O)C(N=Nc1ccc(S(=O)(=O)N=C(N)N)cc1)C(C)=O` (configuration not stated), 103%.

On to `CCOC(=O)/C=C/c1cccc2c1C(=O)NC(C)(c1cc3cc(Cl)ccc3oc1=O)N2` (configuration not stated), for which the growth was 26%. To `C#CCOc1cc(N(CC)CC)ccc1C(C(=O)NC(C)(C)C)N(C(=O)C1CCc2cc(F)ccc2O1)c1ccc(Br)cc1` (configuration not stated) belongs 60.4%.

As for `CCCCCCCCc1ccc(C(=O)Nc2ccc(C)cc2C(=O)O)cc1C`, the growth was 79.7%.

Consider `C#CCOc1cc(N(CC)CC)ccc1C(C(=O)NC(C)(C)C)N(C(=O)C1CCc2cc(F)ccc2O1)c1ccc(F)c(Cl)c1` (configuration not stated), for which the growth is 57.5%. Take `CCOC(=O)C1=C(N)N(c2ccccc2)C2=C(C(=O)CC(C)(C)C2)C1c1ccc([N+](=O)[O-])cc1` (configuration not stated): the growth is 99.5%. To `C=C1CC[C@@H]2[C@]3(C)COC(c4ccccc4)O[C@@H]3CC[C@@]2(C)[C@@H]1C/C=C1/C(=O)OCC1OC(C)=O` (some centres not stated) belongs -9.91% (active); to `C#C[C@]1(O)CC[C@H]2[C@@H]3CC=C4c5sc(-c6ccc([N+](=O)[O-])cc6)nc5CC[C@]4(C)[C@H]3CC[C@@]21C`, -27.1% (active).
